In PubChem BioAssay (EPA / NIEHS):
Several values for one entry are separate records, joined by “and”; a condition that tells them apart may be missing. Equal entries are not always repeated. The source holds several records for some structures; these can differ, active in one and inactive in another. Activity calls are given as the source filed them. The calls were made as follows: active = hit-call score of the fitted dose curve at least 0.9, where 1 is the maximum; inactive = score below 0.9.

Assay: APR_HepG2_MitoMass_24hr: Apredica 24-hour HepG2 Assay for Mitochondrial Mass (AID 2282912)
Details: high-content imaging, actives raise or lower the signal
Procedure, shortened: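 HepG2 cells exposed 24 hr to 0.39–200 uM compound, 0.5% v/v DMSO, in duplicate. Stained before fixation with 250 nM MitoTracker Red CMXRos for 30 min, then imaged at 20x with Hoechst nuclei. Fitted in both directions against DMSO.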

Row | SMILES | outcome | AC50
1 | OCCOc1ccccc1 | inactive | –
2 | CC1(c2ccc(Oc3ccccc3)cc2)OC(=O)N(Nc2ccccc2)C1=O (stereo not given) | inactive | –
3 | CC(C)(C)C(O)C(Oc1ccc(Cl)cc1)n1cncn1 (stereo not given) | inactive | –
4 | O=S1OCC2C(CO1)C1(Cl)C(Cl)=C(Cl)C2(Cl)C1(Cl)Cl (stereo not given) | inactive | –
5 | CC(C)OC(=O)Nc1cccc(Cl)c1 | inactive | –
6 | COP(=S)(OC)Oc1ccc([N+](=O)[O-])cc1 | inactive | –
7 | O=C(O)C(F)(F)C(F)(F)C(F)(F)C(F)(F)C(F)(F)C(F)(F)C(F)(F)F | inactive | –
8 | Cc1[nH]c(=O)n(C(C)(C)C)c(=O)c1Cl | inactive | –
9 | O=[N+]([O-])c1c(Cl)c(Cl)c(Cl)c(Cl)c1Cl | inactive | –
10 | CCCN(CCOc1c(Cl)cc(Cl)cc1Cl)C(=O)n1ccnc1 | inactive | –
11 | O=S(=O)(O)C(F)(F)C(F)(F)C(F)(F)C(F)(F)C(F)(F)C(F)(F)C(F)(F)C(F)(F)F | inactive | 116 µM (active) [middle of 4 runs]
12 | Oc1cc(Cl)ccc1Oc1ccc(Cl)cc1Cl | inactive | 177 µM (active) and 59 µM (active)
13 | CCC(C)(NC(=O)c1cc(Cl)c(C)c(Cl)c1)C(=O)CCl (stereo not given) | inactive | –
14 | CNC(=O)Oc1ccccc1OC(C)C | inactive | –
15 | CNC(=O)CSP(=S)(OC)OC | inactive | –
16 | O=C1c2ccccc2C(=O)N1SC(Cl)(Cl)Cl | inactive | –
17 | ClC1C(Cl)C(Cl)C(Cl)C(Cl)C1Cl (stereo not given) | inactive | –
18 | [2H]C1([2H])[n+]2ccccc2-c2cccc[n+]2C1([2H])[2H] | inactive | –
19 | COC(=O)c1ccccc1CS(=O)(=O)NC(=O)Nc1nc(OC)cc(OC)n1 | inactive | –
20 | CC[C@H](C)[C@H]1O[C@]2(C=C[C@@H]1C)C[C@@H]1C[C@@H](C/C=C(\C)[C@@H](O[C@H]3C[C@H](OC)[C@@H](O[C@H]4C[C@H](OC)[C@@H](O)[C@H](C)O4)[C@H](C)O3)[C@@H](C)/C=C/C=C3\CO[C@@H]4[C@H](O)C(C)=C[C@@H](C(=O)O1)[C@]34O)O2 (tested in a mixture with another compound) | – | 114 µM (active)
21 | CNC(=O)Oc1cccc(N=CN(C)C)c1 | inactive | –
22 | Clc1ccccc1-c1nnc(-c2ccccc2Cl)nn1 | inactive | –
23 | Cc1cc(C)nc(NC(=O)NS(=O)(=O)c2ccccc2C(=O)OC2COC2)n1 | inactive | –
24 | O=C(O)COc1ccc(Cl)cc1Cl | inactive | –
25 | COC(=O)c1ccccc1S(=O)(=O)NC(=O)N(C)c1nc(C)nc(OC)n1 | inactive | –
26 | Oc1ccc(Cl)cc1Cc1ccccc1 | inactive | 47.2 µM (active) and 157 µM (active) and 159 µM (active)

Assay: APR_HepG2_p53Act_24hr: Apredica 24-hour HepG2 Assay for p53 Activation (AID 2282913);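 also: p53 protein immunofluorescence averaged per cell in HepG2 with Hoechst nuclei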
Details: high-content imaging, actives raise or lower the signal
Procedure, shortened: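 Fluorescence imaging of formaldehyde-fixed HepG2 cells labelled for p53 and with Hoechst, 24 h after dosing (0.39–200 uM, duplicate wells, 0.5% v/v DMSO). Signal fitted in both directions relative to DMSO.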

Row | SMILES | outcome | AC50
27 | OCCOc1ccccc1 | inactive | –
28 | CC1(c2ccc(Oc3ccccc3)cc2)OC(=O)N(Nc2ccccc2)C1=O (stereo not given) | inactive | –
29 | CC(C)(C)C(O)C(Oc1ccc(Cl)cc1)n1cncn1 (stereo not given) | inactive | –
30 | O=S1OCC2C(CO1)C1(Cl)C(Cl)=C(Cl)C2(Cl)C1(Cl)Cl (stereo not given) | inactive | –
31 | CC(C)OC(=O)Nc1cccc(Cl)c1 | inactive | –
32 | COP(=S)(OC)Oc1ccc([N+](=O)[O-])cc1 | inactive | –
33 | O=C(O)C(F)(F)C(F)(F)C(F)(F)C(F)(F)C(F)(F)C(F)(F)C(F)(F)F | inactive | –
34 | O=[N+]([O-])c1c(Cl)c(Cl)c(Cl)c(Cl)c1Cl | inactive | –
35 | CCCN(CCOc1c(Cl)cc(Cl)cc1Cl)C(=O)n1ccnc1 | inactive | –
36 | O=S(=O)(O)C(F)(F)C(F)(F)C(F)(F)C(F)(F)C(F)(F)C(F)(F)C(F)(F)C(F)(F)F | inactive | 111 µM (active) [middle of 4 runs]
37 | Oc1cc(Cl)ccc1Oc1ccc(Cl)cc1Cl | inactive | 28.4 µM (active)
38 | CCC(C)(NC(=O)c1cc(Cl)c(C)c(Cl)c1)C(=O)CCl (stereo not given) | inactive | –
39 | CNC(=O)Oc1ccccc1OC(C)C | inactive | –
40 | O=C1c2ccccc2C(=O)N1SC(Cl)(Cl)Cl | inactive | –
41 | ClC1C(Cl)C(Cl)C(Cl)C(Cl)C1Cl (stereo not given) | inactive | –
42 | [2H]C1([2H])[n+]2ccccc2-c2cccc[n+]2C1([2H])[2H] | inactive | –
43 | COC(=O)c1ccccc1CS(=O)(=O)NC(=O)Nc1nc(OC)cc(OC)n1 | inactive | –
44 | CC[C@H](C)[C@H]1O[C@]2(C=C[C@@H]1C)C[C@@H]1C[C@@H](C/C=C(\C)[C@@H](O[C@H]3C[C@H](OC)[C@@H](O[C@H]4C[C@H](OC)[C@@H](O)[C@H](C)O4)[C@H](C)O3)[C@@H](C)/C=C/C=C3\CO[C@@H]4[C@H](O)C(C)=C[C@@H](C(=O)O1)[C@]34O)O2 (tested in a mixture with another compound) | inactive | –
45 | CNC(=O)Oc1cccc(N=CN(C)C)c1 | inactive | –
46 | Cc1cc(C)nc(NC(=O)NS(=O)(=O)c2ccccc2C(=O)OC2COC2)n1 | inactive | –
47 | O=C(O)COc1ccc(Cl)cc1Cl | inactive | –
48 | COC(=O)c1ccccc1S(=O)(=O)NC(=O)N(C)c1nc(C)nc(OC)n1 | inactive | –
49 | Oc1ccc(Cl)cc1Cc1ccccc1 | inactive | 80.5 µM (active) and 50.5 µM (active)
